Compound activity as filed in PubChem BioAssay.
STK33 kin inh: blocks human STK33 kinase activity; ADP-Glo luminescence, MBP substrate; inhibition, % at 12.5 µM; 27,000 compounds, 0.44% hits; AID 2322; in the data active means inhibition above about 20%; inconclusive means no clear call, values can overlap the other calls
Target sequence (Q9BYT3 whole entry, looked up): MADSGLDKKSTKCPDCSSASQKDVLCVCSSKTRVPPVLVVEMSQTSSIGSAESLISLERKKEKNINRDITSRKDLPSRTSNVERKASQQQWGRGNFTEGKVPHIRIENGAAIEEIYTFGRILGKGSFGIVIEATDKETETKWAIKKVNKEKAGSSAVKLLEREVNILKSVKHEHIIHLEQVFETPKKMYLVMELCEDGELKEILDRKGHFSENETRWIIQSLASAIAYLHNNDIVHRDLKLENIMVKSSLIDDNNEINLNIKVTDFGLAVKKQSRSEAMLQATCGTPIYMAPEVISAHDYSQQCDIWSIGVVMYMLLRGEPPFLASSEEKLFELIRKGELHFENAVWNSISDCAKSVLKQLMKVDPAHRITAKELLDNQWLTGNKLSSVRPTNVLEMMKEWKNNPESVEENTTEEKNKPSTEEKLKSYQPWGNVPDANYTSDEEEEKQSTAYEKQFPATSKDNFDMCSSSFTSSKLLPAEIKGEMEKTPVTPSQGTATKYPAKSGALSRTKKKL
NOMO-1 viab: STK33 inhibitor candidate reducing NOMO-1 cell viability; AID 2330; 37,000 compounds, 7.5% hits; inhibition, % (no concentration beside the values); NOMO-1 AML viability, CellTiter-Glo luminescence, 72 h; in the data active means inhibition above about 80%; inconclusive means no clear call, values can overlap the other calls
PD-1 reversal: activators reversing PD-1 mediated T-cell inhibition. primary human CD4 T cells, PD-L1 beads, CellTiter-Glo 96 h. activation, % (concentration not given with the values). 29,000 tested, under 10 active. AID 2316; call rule not given here;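 further: 0% = median vehicle wells and 100% = positive control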
The depositor's hits bear a star; ? = inconclusive; · = no result shown. The entries come from a sample that favours hits as a whole.

SMILES	STK33 kin inh	NOMO-1 viab	PD-1 reversal
CCOC(=O)c1c(NC(=O)COc2ccccc2Cl)sc2c1CCCC2	1	9	0
Cc1c(Br)c([N+](=O)[O-])nn1CC(=O)Nc1sc2c(c1C#N)CCCC2	-4	28	-1
CCc1cccc(CC)c1NC(=O)Cn1cnc2ccccc2c1=O	0	6	0
C[C@H]1CN([C@@H](C)CO)C(=O)c2cccc(NC(=O)Nc3ccc(F)cc3)c2O[C@@H]1CN(C)Cc1ccc(C(=O)O)cc1	·	-9	·
C[C@@H]1CN([C@H](C)CO)C(=O)Cc2cc(NC(=O)NC3CCCCC3)ccc2O[C@@H]1CN(C)Cc1ccc(Oc2ccccc2)cc1	2	111*	-3
C[C@H](CO)N1C[C@H](C)[C@@H](CN(C)Cc2ccc(Oc3ccccc3)cc2)Oc2ccc(NC(=O)CCCCCC(=O)Nc3ccccc3N)cc2C1=O	·	28	0
C[C@H]1CN([C@@H](C)CO)C(=O)c2cc(NC(=O)Nc3ccc(C(F)(F)F)cc3)ccc2O[C@@H]1CN(C)S(=O)(=O)c1cccs1	·	94*	·
COC(=O)CNS(=O)(=O)c1ccccc1[N+](=O)[O-]	-2	112*	·
Cc1ccc(S(=O)(=O)N2CCC(=O)c3ccccc32)cc1	·	110*	-2
CC[C@]12CCCN3CCc4c(n(c5ccccc45)C(=O)C1)[C@@H]32	-1	112*	4
CC(C)(C)C(=O)c1cn(CC(=O)Nc2ccccc2)c2ccccc12	-3	-19	·
O=S(=O)(c1cccc(-c2nnc(-c3ccccc3)o2)c1)N1CCCC1	·	59	-1
Cc1[nH]c2ccccc2c1C(=O)CSc1nc2scc(-c3ccco3)c2c(=O)n1-c1ccccc1	-1	22	-1
C[C@H]1CN([C@@H](C)CO)C(=O)c2cccc(NS(=O)(=O)c3ccccc3)c2O[C@@H]1CN(C)Cc1ccc(C(=O)Nc2ccccc2N)cc1	·	?	-2
C[C@@H]1CN([C@H](C)CO)C(=O)c2cccc(NC(=O)CCCCCC(=O)Nc3ccccc3N)c2O[C@@H]1CN(C)CC1CC1	·	46	2
NC[C@@H]1O[C@H](C23CC4CC(CC(C4)C2)C3)Cc2c1ccc(O)c2O	-2	107*	·
CCn1c(SCC(=O)Nc2ccc(C(C)=O)cc2)nnc1-c1cc(Br)ccc1O	1	22	-1
C[C@@H]1CN([C@@H](C)CO)C(=O)c2cc(NC(=O)Cc3cn(C)c4ccccc34)ccc2O[C@H]1CN(C)Cc1ccc2c(c1)OCO2	0	36	-2
O=C(c1ccccc1NS(=O)(=O)c1ccccc1[N+](=O)[O-])N1CCOCC1	3	-18	0
COc1ccc(NC(=O)Nc2ccc3c(c2)CC(=O)N([C@H](C)CO)C[C@H](C)[C@H](CN(C)Cc2ccc(Oc4ccccc4)cc2)O3)cc1	5	?	-1
C[C@@H]1CN([C@@H](C)CO)C(=O)c2cccc(NC(=O)Nc3ccc4c(c3)OCO4)c2O[C@@H]1CN(C)C(=O)Nc1ccc2c(c1)OCO2	·	55	0
COc1cc(O)c(Cc2ccccc2O)c(O)c1C(=O)CCc1ccccc1	-5	114*	0
CC(C)(C)C(=O)CC(Nc1ccccc1)c1ccc(Cl)cc1 (stereo not given)	·	-15	2
CCN1C(=O)C=CC1=O	-5	98*	4
CCc1ccc(/C(C#N)=C/C=C/c2ccccc2)cc1	·	115*	-1
SMILES	STK33 kin inh	NOMO-1 viab	PD-1 reversal
CC1CC(=O)[C@]2(C)CC[C@]3(C)C(C(=O)C(O)C4[C@@]5(C)CC[C@H](O)C(C)(C(=O)O)C5CC[C@]43C)C2C1C (stereo not given in full)	0	119*	-12
Cc1cc(C(=O)Nc2cccc3c2O[C@@H](CN(C)Cc2ccc(Oc4ccccc4)cc2)[C@H](C)CN([C@H](C)CO)C3=O)n(C)n1	·	89*	-3
COC(=O)c1c(C(=O)OC)c2n(c1C)CSC2	·	-9	0
O=C(/C=C/c1ccccc1)Oc1ccccc1	·	48	-4
O=C(CCSc1nc2ccccc2o1)Nc1ccc(F)cc1	3	-16	·
CCOC(=O)c1c(CNc2cccc(C(N)=O)c2)n(C)c2cc(Br)c(OC(C)=O)cc12	·	56	-2
C[C@H]1CN([C@@H](C)CO)C(=O)c2cccc(N(C)C)c2O[C@H]1CN(C)Cc1ccc(C(=O)Nc2ccccc2N)cc1	·	126*	-1
COc1ccc(OC)c(C2C(C(=O)c3ccco3)C(=O)C(=O)N2CCN(C)C)c1 (stereo not given)	-5	9	2
